In the library only some 2.3% were active in any assay of this set; here they are far more common.
FUS yeast rescue = suppressors of FUS proteinopathy in yeast; S. cerevisiae FUS-expressing, growth rescue, OD600, 24 h; Potency, µM (highest dose often 76.6 µM), hits mostly activators; 390,000 tested, 0.24% active;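 also: plate controls were DMSO vehicle for no effect and reference control for full effect; nearly all actives have a fitted effect of over 55% in size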
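Cultures pregrown in 2.5% raffinose medium are shifted to minimal medium containing 2% galactose to express toxic FUS. Compounds are tested at several concentrations. After 24hr at 30C, growth is quantified at 600 nm absorbance.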
TDP43 rescue = inhibitors of TDP-43 toxicity in yeast | TDP-43 expressing yeast growth rescue, BacTiter-Glo, 24 h | Potency, µM (series often up to 46.1 µM), for inactives: top-dose growth rescue (activation), actives largely listed as activators | 410,000 tested, 1.8% active; also: % of control where 0% means no effect; nearly all actives have a fitted effect of over 50% in size
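Growth rescue of TDP-43-toxic yeast measured as ATP luminescence (BacTiter-Glo). Cells grown to mid-log in raffinose, induced in galactose at OD600=0.02, exposed to compound 24 hr at 30 deg C.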
aSyn rescue = alpha-synuclein toxicity inhibition in yeast; Yeast expressing alpha-synuclein, growth rescue, BacTiter-Glo, 24 h; Potency, µM (series often up to 46.1 µM), for inactives: at the top dose growth rescue (activation), most hits filed as activators; 370,000 tested, 0.14% active; also: % of control where 0% means no effect; nearly all actives have a fitted effect of over 65% in size
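Galactose-induced alpha-syn yeast (OD600=0.02, raffinose-pregrown) + pinned cpd, 24 hr, 30 deg C; growth by BacTiter-Glo luminescence. Growth restoration scores as activation.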
BCR signal inh = chronic active BCR signaling inhibition | ABC-DLBCL IkBa-CBG/CBR reporter, luminescence ratio, 4 h | Potency, µM (doses to about 46.1 µM), without a hit: at the top dose activity change, negative = inhibition, usual class: inhibitors | 340,000 tested, 0.05% active | AID 493014; active = well fitted inhibition curve with a large enough effect in the signal ratio, with a control signal flat, not every such curve was filed as active; inconclusive = small, poorly fitted or top-dose-only effect, or effect the other way, or a change in a side signal; the % refers to the signal ratio;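 also: plate controls were basal doxycycline-induced cells for no effect and cells given 10 µM MG132 for full effect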
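Compounds up to 46 uM were incubated four hours with TMD8 cells whose green CBG68 luciferase is fused to IkappaBalpha; red CBR luminescence normalised the signal, and concentration-effect curves were fitted to fusion, red and ratio data.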
Abeta rescue = A-beta toxicity reversal in yeast. 410,000 tested, 0.063% active. AID 1347071. yeast expressing A-beta42, growth rescue, OD600, 48 h; response scale: 0% DMSO, 100% iron-clioquinol control. Potency, µM (series often up to 46.1 µM), usual class: activators; also: nearly all actives have a fitted effect of over 55% in size
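Yeast A-beta toxicity model in growth medium with pinned compounds, 48 h at 30 C; growth read as absorbance at 600 nm. Normalized to FeCl3/clioquinol equimolar mix (positive) and DMSO (negative).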
uPA surface inh = cell surface uPA generation inhibition; cell surface uPA generation assay, qHTS; 330,000 tested, 0.31% active; Potency, µM (highest dose often 38.3 µM), for inactives: top-dose activity change, negative = inhibition, actives largely listed as inhibitors; active = well fitted inhibition curve with a large enough effect; inconclusive = small, poorly fitted or top-dose-only effect; inactive = no such curve, though single readings can be large or run the other way; tested in mouse RAW 264.7 cells; also: % is scaled to controls: 0 for no effect and ±100 for the full control effect; nearly all actives have a fitted effect of over 55% in size
* marks the source's active call; other numbers are inactive results; i = inactive; ? = inconclusive; . = no result shown. Unless noted, calls follow the shape of the dose curve; as a rule, active = well fitted curve in the direction sought with a large enough effect; inconclusive = small, poorly fitted or top-dose-only effect, or another doubt; inactive = no such curve, though single readings can be large; an effect the other way counts as inactive or inconclusive. Potency is read from the fitted curve at half-maximal effect.

SMILES	FUS yeast rescue	TDP43 rescue	aSyn rescue	BCR signal inh	Abeta rescue	uPA surface inh
CC(C)(C)C(=O)C(Cc1ccccc1)n1cncn1 (stereo unspecified)	i	?	?	11%	i	0%
CC(=O)Nc1ccc(NC(=O)CSc2nc3ccccc3nc2N2CCCCC2)cc1	i	4%	6%	10%	i	0%
Clc1ccc(CSc2cc3c(nn2)-c2ccccc2CC3)cc1Cl	i	9%	-6%	-6%	i	15%
CCOC(=O)C1=C[C@@H](C(C)(C)C)N(S(=O)(=O)c2ccc(C)cc2)[C@H]1c1ccccc1	i	0%	-21%	.	i	.
Cc1c(C2(O)CCCCC2)[nH]c2cc(C(F)(F)F)ccc12	i	6.3µM*	-16%	1%	i	1%
O=C1CS(=O)(=O)C2(C(=O)N(Cc3ccccc3)c3ccccc32)N1c1ccc(F)c(Cl)c1 (stereo unspecified)	i	20µM*	12%	.	i	.
CCOc1ccccc1NC(=O)c1c2c(nc3ccccc13)C(=O)N(C1CCCCC1)C2	?	0%	.	.	i	.
COc1ccc(-c2csc(C(C)(O)c3cccc(F)c3)n2)cc1OC (stereo unspecified)	i	35µM*	-1%	.	i	.
Fc1cccc(Cc2c(-c3cccc(Br)c3)nc3ccc(Cl)cn23)c1	i	25µM*	-2%	.	i	.
Fc1ccc(Nc2nc3ccccc3n3cnnc23)c(F)c1	i	8.9µM*	.	.	i	.
COc1ccc2[nH]c3c(c2c1)CCN1C(=O)C(CC(=O)NCCC2=CCCCC2)C[C@H](C(=O)N(C(C)C)C(C)C)[C@@]31C (stereo partly specified)	?	?	-5%	?	i	?
Cc1cc2c([nH]c3ccccc32)c(C)n1	i	0%	3%	1%	i	-9%
COc1ccc(-c2nc(-n3c(C)c(C(C)=O)c(C(C)=O)c3C)sc2C)cc1OC	i	-13%	5%	-14%	i	.
Cc1onc(-c2ccccc2)c1-c1ccnn1C(=O)NC(C)C	i	11µM*	-12%	2%	i	-4%
N/C(=N\OC(=O)c1ccco1)c1ccc(Br)cc1	i	14µM*	-48%	?	i	3%
Cc1ccc(CNC(=O)c2sc3nc4n(c(=O)c3c2C)CCCCC4)cc1	i	25µM*	.	.	i	.
CCOC(=O)C1=C(Nc2ccc(Cl)cc2)OCC1=O	i	11µM*	-1%	-11%	i	3%
O=C1C=C(c2ccc(O)cc2)C[C@@H](c2ccc3c(c2)OCO3)C1	i	12%	6%	?	i	?
O=[N+]([O-])c1cccc(-c2ccc(/C=N/NC(=S)Nc3cccc(F)c3)o2)c1	i	18µM*	-7%	4%	?	-6%
O=C(O)CC1CC(O)CCC1=O (stereo unspecified)	i	3%	-1%	.	i	.
Cc1cc(Nc2cccc(Cl)c2)nc2ccc(NC(=O)c3cccc(N(C)C)c3)cc12	?	16µM*	.	.	i	.
COC(=O)CC(NC(=O)c1ccc(C)cc1)c1ccccc1 (stereo unspecified)	i	8%	14%	-2%	i	-6%
Cc1cc(NC(=O)CCC(=O)N(CC(=O)NCC2CCCO2)c2cccc(F)c2)no1 (stereo unspecified)	i	6%	-6%	7%	i	-1%
O=C(NCc1ccccc1Cl)C1CCC(CNS(=O)(=O)c2ccc(Cl)cc2)CC1 (stereo unspecified)	i	-6%	.	-2%	i	.
Cc1ccc(Cl)cc1-n1c(CCC(=O)O)ccc1-c1cccs1	i	13µM*	.	.	i	.
COc1cc2cc(C(c3nnnn3C(C)(C)C)N3CCc4ccccc43)c(=O)[nH]c2cc1OC (stereo unspecified)	28µM*	-22%	10%	-11%	i	-1%
O=C(/C=C/c1cccc([N+](=O)[O-])c1)c1ccco1	i	6.3µM*	12%	-3%	i	-13%
Cc1ccc(NC(=O)COC(=O)CCNS(=O)(=O)c2ccc(C)c(C)c2)cc1	i	19%	-1%	0%	i	4%
COc1ccccc1-n1c(SCC(=O)NC(C)(C)C)nc(O)cc1=O	i	-15%	3%	0%	i	3%

Bioassay records: PubChem, National Center for Advancing Translational Sciences (NCATS)
